Rows were chosen to be rich in hits. Some 2.7% of all compounds tested hit in one or more screens of this group.
KDM5B inh: blocks human KDM5B histone demethylase activity | Q9UGL1 | KDM5B demethylase, FDH-coupled NADH fluorescence (FDH is formaldehyde dehydrogenase) | Potency, µM (top dose mostly 57.7 µM), hits mostly inhibitors | 220,000 tested, 2.6% active | AID 1347165; active = well fitted inhibition curve with a large enough effect; inconclusive = small, poorly fitted or top-dose-only effect; inactive = no such curve, though single readings can be large or run the other way; also: potency is read from the fitted curve at half-maximal effect; 0% is about no effect; nearly all actives have a fitted effect of over 70% in size
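Inhibition is measured as reduced NADH fluorescence generation from FDH coupling to formaldehyde release. Truncated KDM5BΔAP at 200 nM final acts on H3K4me3 peptide (12.5 µM in substrate mix) in pH 7.5 HEPES buffer with Tween-20, 30 min, room temperature.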
IP6K1 inhibitor: IP6K1 kinase inhibition | Q92551 | IP6K1 kinase, ADP-Glo luminescence, 2 h; active compounds read low | activity change, % (series mostly up to about 58 µM) | 140,000 tested, 0.81% active | AID 1645851; in the data active = activity change below about -25%; also: % is scaled to controls: 0 for no effect and ±100 for the full control effect
Target sequence (Q92551 whole entry, looked up): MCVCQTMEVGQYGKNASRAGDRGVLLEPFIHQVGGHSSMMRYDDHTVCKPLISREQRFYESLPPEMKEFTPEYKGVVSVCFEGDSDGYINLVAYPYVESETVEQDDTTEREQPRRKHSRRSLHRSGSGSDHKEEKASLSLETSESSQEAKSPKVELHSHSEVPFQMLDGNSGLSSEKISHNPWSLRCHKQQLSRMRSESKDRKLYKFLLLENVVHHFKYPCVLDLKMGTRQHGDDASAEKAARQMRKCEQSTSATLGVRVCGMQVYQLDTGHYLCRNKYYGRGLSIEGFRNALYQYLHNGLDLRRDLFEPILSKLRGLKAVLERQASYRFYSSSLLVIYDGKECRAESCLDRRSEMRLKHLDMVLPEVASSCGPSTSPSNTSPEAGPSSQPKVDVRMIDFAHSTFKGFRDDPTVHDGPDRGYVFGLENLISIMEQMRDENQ
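ADP-Glo luminescence measures ADP made by human IP6K1 during a 2 h RT reaction with ATP/IP6 (mix at 1.3 mM/130 uM); top library doses 57.5 and 19.1 uM final.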
Numbers without * were called inactive; i = inactive; ? = inconclusive; nt = no result shown.

SMILES | KDM5B inh | IP6K1 inhibitor
CCOC(=O)C1CCCN(S(=O)(=O)NCc2ccnc(Oc3ccc(OC)cc3)c2)C1 (stereo unspecified) | i | nt
CC(Sc1nnc(-c2ccncc2)n1C1CC1)C(=O)c1ccc(F)cc1 (stereo unspecified) | i | nt
CCn1c(=O)c2ccnn2c2ccc(C(=O)NCCc3cccnc3)cc21 | 32µM* | 2
O=C(NCc1cccc(Cl)c1)c1ccc2nc(N3CCCCC3)sc2c1 | i | -7
O=C(NC1CC1)c1nc(-c2cccnc2)c2ccccn12 | 89µM* | -13
CCc1noc(-c2cccn3c(CNC(=O)c4ccco4)nnc23)n1 | 28µM* | 19
CCn1cc(CN2CCn3nnc(CCC(=O)N4CCCC4)c3C2)c2ccccc21 | nt | -3
O=C(c1cc2ccccc2oc1=O)N1CCN(C(c2ccccc2)c2ccccc2)CC1 | i | nt
COCCN1Cc2ccc(NCC(C)C)nc2C(C)(C(=O)NCc2cccnc2)C1 (stereo unspecified) | 32µM* | 10
CN(C)C[C@@H]1CN(c2ccccn2)C[C@H]1NC(=O)c1ccc2c(c1)OCO2 | 28µM* | 13
O=C(NCc1ccccc1F)c1ccc(-c2ccc(N3CCSCC3)nc2)cc1 | 18µM* | 14
COc1ccc(CCC(=O)NCC2Cn3cccc3C(=O)N2Cc2cccnc2)cc1 (stereo unspecified) | nt | 0
Cc1cccc2nnc(N3CCN(C(=O)c4ccco4)CC3)n12 | 22µM* | 7
N#Cc1ccccc1N=Cc1ccc(F)cc1 | i | nt
COc1ccccc1Nc1ccnc(N2CCC(NC(=O)C(C)(C)C)CC2)n1 | nt | 11
COC(=O)c1ccc(COC(=O)COc2ccc(Cl)cc2C)cc1 | i | nt
Cn1nc(C(=O)Nc2cccc(I)c2)c2ccccc2c1=O | i | nt
Cc1n[nH]c(C)c1C(N)C(=O)N1CCCCCCC1 (stereo unspecified) | i | 7
COc1ccc(-c2nc(C(=O)NCc3cccnc3)n3ccccc23)cc1 | 28µM* | 3
C#CCOc1ccccc1CN1CCN(c2ncc(F)cn2)CC1 | 28µM* | 15
Cc1ccc(-c2cc(N3CCC(CNC(=O)c4cc(C5CC5)[nH]n4)CC3)n[nH]2)cc1 | ? | 8
O=C1[C@H]2CC[C@H](CN(Cc3cccc(N4CCOCC4)c3)C2)N1CC1CCC1 | i | 25
COc1cc2c(cc1-c1cccnc1)OCC(C)(C)CC2CO (stereo unspecified) | nt | -8
CCCOc1ccc(CN(C(=O)c2cc(=O)c3cc(Cl)ccc3o2)C2CCS(=O)(=O)C2)cc1 (stereo unspecified) | i | nt
Cc1nn(CC(=O)N2CCCCC2)c(=O)c2cc3occc3n12 | i | 14
SMILES | KDM5B inh | IP6K1 inhibitor
COc1ccc(/C=C/c2ccc3c(c2)C(=O)N2C[C@@H](NC(=O)CC(C)(C)CC(=O)O)C[C@H]2C(=O)N3)cc1 | 22µM* | -4
CN(C)CCOCC1(C)COc2ccc(C(=O)Nc3cccc(N(C)C)c3)cc2N1 (stereo unspecified) | ? | -5
O=C(O)c1ccc(CC2CCN(C(=O)c3ccccc3Cl)C2)cc1 (stereo unspecified) | i | 42
CNC(=O)c1cc(C2CC2)nc2c1c(C1CCN([S+](=O)([O-])c3ccc(C)cc3)CC1)nn2C | nt | -4
CC1CCN(C(=O)CSc2nnc(-c3ccccc3Cl)n2C2CCCC2)CC1 | i | nt
CC(=O)c1c(C)nn(C(C)CC(=O)N2CCc3c(nc(N)[nH]c3=O)C2)c1C (stereo unspecified) | i | 2
O=C(NCc1ccc(CN2CCCC2)cc1)c1cc(S(=O)(=O)N2CCCC2)ccc1Cl | i | nt
N#Cc1ccccc1OCC(=O)OCc1ccc(C(N)=O)cc1 | i | nt
Cc1ccc(CSCC(=O)OCC(=O)c2ccc(-c3ccccc3)cc2)cc1 | i | nt
Cc1[nH]c(C(=O)N2CCC(CC(=O)NCc3ccc4c(c3)OCO4)CC2)c(C)c1C(=O)OC(C)C | i | nt
O=C(Nc1ccc(=O)n2c1[C@@H]1C[C@@H](CN(C(=O)Nc3ccc(F)cc3)C1)C2)NC1CCCCC1 | 20µM* | 6
O=C1c2cc(N3CCOCC3)nc(-c3cccc(O)c3)c2CN1CC(F)(F)F | 40µM* | 11
OC(c1cccc(C(F)(F)F)c1)c1nc(Nc2cccc(Cl)c2)n[nH]1 (stereo unspecified) | i | 3
COc1ccccc1-c1nnc([C@H]2CCN(CC3CCCCC3)C2)o1 | 35µM* | 8
CC(C)N1CC[C@H](c2nc3ccc(C(F)(F)F)cc3[nH]2)C1 | ? | 5
O=C([C@H]1CCCN1C(=O)C1CC1)N1CCCC(c2nc3ccncc3[nH]2)C1 (stereo partly specified) | nt | 12
CN1CCC(NC(=O)C2(C)CCCc3cnc(NCc4ccccc4)nc32)CC1 (stereo unspecified) | 22µM* | -8
O=C(NCCc1ccc(Cl)cc1)c1ccc2nnc(-c3cccnc3)n2c1 | nt | 8
O=C(Nc1ccc(N2CCOCC2)cc1)C1(CCO)CCN(Cc2ccccc2)C1 (stereo unspecified) | i | 11
Cn1c(SCC(=O)Nc2ccc(NC(=O)c3ccccc3)cc2)nnc1-c1ccncc1 | i | nt
O=C(O)c1ccnc(-c2ccnc(NCCN3CCCCC3=O)n2)c1 | 22µM* | 44

Screening results deposited in PubChem by National Center for Advancing Translational Sciences (NCATS).
